Results filed as inconclusive are left out. Entries that show only a call come without a potency. Activity calls are given as the source filed them. Calls come from the whole dose curve; as a rule, active = well fitted activation curve with a large enough effect; inconclusive = small, poorly fitted or top-dose-only effect; inactive = flat fitted curve, though single readings scatter.
Potency is the fitted concentration of half-maximal effect.

The experiment deals with D(1A) dopamine receptor (Homo sapiens) (UniProt P21728). The experiment is described as follows: HTS Assay for Allosteric Agonists of the Human D1 Dopamine Receptor: Primary Screen for Agonists (AID 488981). To be noted: Inducible HEK293 T-REx D1 cells, calcium-flux fluorescence, 180 s kinetic; series mostly up to 41.8 µM. From the text: Dopamine receptors (DARs) are involved in the etiology and/or therapy of a number of neuropsychiatric and endocrine disorders. For instance, all receptor-based antiparkinsonian drugs work via stimulating the […] DAR subtype whereas all FDA-approved antipsychotic agents are antagonists of this receptor. […] There are three different types of allosteric modulators that we are seeking, two of which will stimulate or augment receptor signaling, allosteric agonists and potentiators, while the third, allosteric antagonists, will attenuate receptor signaling. The present primary screening assay measures compound agonism by tracking calcium flux in a […], inducible Hek293 Trex D1 cell line.
D(1A) dopamine receptor (Homo sapiens), sequence (P21728 whole entry, looked up): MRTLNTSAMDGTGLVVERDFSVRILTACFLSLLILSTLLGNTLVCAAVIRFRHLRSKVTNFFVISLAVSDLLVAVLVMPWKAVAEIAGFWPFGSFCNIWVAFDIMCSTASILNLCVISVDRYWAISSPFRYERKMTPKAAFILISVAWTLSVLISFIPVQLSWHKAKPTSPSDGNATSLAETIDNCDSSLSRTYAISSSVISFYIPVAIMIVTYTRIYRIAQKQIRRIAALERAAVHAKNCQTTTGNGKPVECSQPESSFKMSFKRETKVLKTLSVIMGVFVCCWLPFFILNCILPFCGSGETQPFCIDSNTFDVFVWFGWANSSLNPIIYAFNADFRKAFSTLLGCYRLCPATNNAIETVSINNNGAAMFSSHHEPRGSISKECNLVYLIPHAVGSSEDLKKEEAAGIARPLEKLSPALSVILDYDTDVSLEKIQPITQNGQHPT
Freshly passaged cells are plated in 1536 well black, clear bottom plates at a density of 4000 cells/well in 3 ul of complete media containing 1x tetracycline inducer. After an overnight incubation at 30 C in 5% CO2, cells are loaded with 2 ul of the no wash Calcium Assay Kit (ABD Bioquest) and incubated at room temperature for 30 to 90 minutes. A 10 cycle (1 second/cycle) baseline measurement is taken and then the FDSS online 1536 pintool delivers 23 nl of compound library (as well as dopamine controls) to the plate. The plate is measured for kinetically at 1 cycle/sec for 180 seconds and is considered to be the agonist portion of the assay (eg, compounds which activate a positive calcium response during this portion are flagged as potential agonists). Following the 180 second read, 1 ul of an EC20 of dopamine is delivered by an onboard pipette head. Measurements are taken kinetically for an additional 180 seconds.
On to `CN(N=O)c1ccc(O)c(O)c1`, for which the Potency entry was “inactive”.
With `C=CCN1CCc2cccc3c2[C@H]1Cc1ccc(O)c(O)c1-3` the figure was 0.794 µM (active).
The value for `CCN(CCCl)Cc1ccccc1Br` was “inactive”; that for `CC(C)NP(=O)(NC(C)C)OP(=O)(NC(C)C)NC(C)C` was “inactive”; that for `NC(N)=Nc1ccc2[nH]c3c(c2c1)C[C@@]1(O)[C@H]2Cc4ccc(O)c5c4[C@@]1(CCN2CC1CC1)[C@H]3O5` was “inactive”.
The value for `CC(=O)c1c(O)c(C)c(O)c(Cc2c(O)c3c(c(C(=O)/C=C/c4ccccc4)c2O)OC(C)(C)C=C3)c1O` was “inactive”.
Consider `OCc1cnc[nH]1`, for which the Potency entry is “inactive”.
With `COC(=O)N1CCN(C(=O)Cc2ccc(Cl)c(Cl)c2)C(CN2CCCC2)C1` (stereo not given) the entry was “inactive”; with `COc1ccc2c(c1O)-c1cccc3c1[C@@H](C2)N(C)CC3`, “inactive”; with `Cc1o[nH]c(=O)c1CC(N)C(=O)O` (stereo not given), “inactive”.
The value for `N[C@@H](CCl)C(=O)O` was “inactive”.
With `NCCCP(=O)(O)O` the entry was “inactive”; with `NC(C(=O)O)c1cc(=O)[nH]o1` (stereo not given), “inactive”.
For the compound `c1ccc2cc(CC3=NCCN3)ccc2c1`, the Potency result is “inactive”.
As for `COc1ccc2[nH]c3c(c2c1)CCNC3`, the Potency entry is “inactive”.
The value for `CC(N)Cc1c[nH]c2ccc(O)cc12` (stereo not given) was “inactive”; that for `CCCCCCCCCCCCCC(=O)O[C@@H]1[C@@H](C)[C@@]2(O)[C@@H](C=C(CO)C[C@@]3(O)C(=O)C(C)=C[C@@H]23)C2C(C)(C)[C@@]21OC(C)=O` (stereo not given in full) was “inactive”.
The value for `CCCN(CCC)CCc1c[nH]c2ccc(C(N)=O)cc12` was “inactive”; that for `O=[N+]([O-])c1cc(O)c(O)c([N+](=O)[O-])c1` was “inactive”.
With `CCCn1c(C)c(C(=O)c2ccc3ccccc3c2)c2ccccc21` the entry was “inactive”.
Regarding `CCCN(CCC)[C@H]1CCc2c(F)ccc(O)c2C1`, the Potency result was “inactive”.
The value for `CN1CCc2cc(O)cc3c2[C@H]1Cc1ccc(O)c(O)c1-3` was “inactive”.
With `CC(=O)OCC1=C(C(=O)O)N2C(=O)[C@@H](NC(=O)CCC[C@@H](N)C(=O)O)[C@H]2SC1` the entry was “inactive”.
The value for `CCNC(=O)[C@H]1O[C@@H](n2cnc3c(N)ncnc32)[C@H](O)[C@@H]1O` was “inactive”.
As to `CC(C)[C@@]1(NC(=O)[C@@H]2C[C@@H]3c4cccc5[nH]cc(c45)C[C@H]3N(C)C2)O[C@@]2(O)[C@@H]3CCCN3C(=O)[C@H](Cc3ccccc3)N2C1=O`, the Potency entry is “inactive”.
The value for `COc1ccc2c(c1)c(CCN1CCOCC1)c(C)n2C(=O)c1cccc(Cl)c1Cl` was “inactive”.
The value for `C[C@H](N)Cc1cccc(C(F)(F)F)c1` was “inactive”; that for `C[N+]1(C)CCOC(O)(c2ccc(-c3ccc(C4(O)C[N+](C)(C)CCO4)cc3)cc2)C1` (stereo not given) was “inactive”; that for `C=CCN1CC[C@]23c4c5ccc(O)c4O[C@@H]2/C(=N/N=C2\CC[C@@]4(O)C6Cc7ccc(O)c8c7[C@@]4(CCN6CC=C)[C@@H]2O8)CC[C@@]3(O)C1C5` was “inactive”.
As to `Cc1cc([C@@H]2CCCN2C)on1`, the Potency entry is “inactive”.
With `O=C(O)c1cc[c]([Hg][Cl])cc1` the entry was “inactive”; with `O=[N+]([O-])/C=C/c1ccc2c(c1)OCO2`, “inactive”; with `Oc1ccc2c3c1O[C@H]1c4[nH]c5ccccc5c4C[C@@]4(O)C(C2)N(CC2CC2)CCC314` (stereo not given in full), “inactive”.
Take `c1ccc2c(N3CCNCC3)cccc2c1`: the Potency entry was “inactive”.
`C[N+](C)(C)CCOC(=O)CBr`: the Potency entry was “inactive”.
With `Cc1c2ccncc2c(C)c2c1[nH]c1ccccc12` the figure was 10 µM (active).
The value for `CN1CCC(c2c[nH]c3ccc(O)cc23)CC1` was “inactive”; that for `CCCN(CCC)CCc1ccc(O)c(O)c1` was “inactive”; that for `NNC(N)=O` was “inactive”.
In the case of `CN1CC[C@@]2(C)c3cc(OC(=O)Nc4ccccc4)ccc3N(C)[C@@H]12`, the Potency result was “inactive”.

These data come from PubChem BioAssay (NCATS).
